Results on seven compounds are retold here after PubChem BioAssay (Tox21).

The nature of assay [1]: A CellTox Green Cytotoxicity Assay to monitor cytotoxicity in HEK293 cells - 32 hour (AID 1224881). Note: nearly all actives have a fitted effect of over 40% in size. The essentials: (§1)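 Seeding of HEK293 cells together with cytotoxicity dye preceded a 5 h incubation at 37 C/5% CO2. Test compounds in DMSO were then added and fluorescence monitored across 40 h.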
The nature of assay [2]: A CellTox Green Cytotoxicity Assay to monitor cytotoxicity in HepG2 cells - 0 hour (AID 1224882). Note: nearly all actives have a fitted effect of over 35% in size. The essentials:
(§2)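 Nonlytic assay: viable cells exclude the dye, so fluorescence scales with cell death. HepG2 at 600 cells/well, compounds added after 5 h, signal read across 40 h.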

The nature of assay [3]: A CellTox Green Cytotoxicity Assay to monitor cytotoxicity in HepG2 cells - 32 hour (AID 1224883). Note: nearly all actives have a fitted effect of over 50% in size. The essentials: as §2
The nature of assay [4]: A CellTox Green Cytotoxicity Assay to monitor cytotoxicity in HEK293 cells - 8 hour (AID 1224884). Note: nearly all actives have a fitted effect of over 35% in size. The essentials:
as §1

Assay [5] in a line: qHTS RealTime-Glo MT Cell Viability Assay in HepG2 cells - 16 hour (AID 1224885). Note: nearly all actives have a fitted effect of over 50% in size. The essentials:
(§3)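 Viability was tracked continuously by NanoLuc luminescence from prosubstrate reduced by living HepG2 cells, at successive time points over 40 h of compound exposure. Cells with reagent were preincubated 5 h at 37 °C before compound addition.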

The nature of assay [6]: qHTS RealTime-Glo MT Cell Viability Assay in HEK293 cells - 24 hour (AID 1224886). Note: top concentration of the series differs between compounds; nearly all actives have a fitted effect of over 50% in size. The essentials:
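Viability tracked continuously by luminescence as live cells reduce a prosubstrate for NanoLuc; HEK293 cells preincubated 5 h, compound-treated at 37 C, and read at 0, 8, 16, 24, 32 and 40 h.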
For orientation: In qHTS, concentration-response curves come from the screen itself.

A short description of assay [7]: A CellTox Green Cytotoxicity Assay to monitor cytotoxicity in HEK293 cells - 16 hour (AID 1224888). Note: nearly all actives have a fitted effect of over 35% in size. The essentials: as §1
The nature of assay [8]: qHTS RealTime-Glo MT Cell Viability Assay in HepG2 cells - 0 hour (AID 1224889). Note: nearly all actives have a fitted effect of over 50% in size. The essentials:
as §3

Assay [9] is described as follows: A CellTox Green Cytotoxicity Assay to monitor cytotoxicity in HepG2 cells - 8 hour (AID 1224890). Note: nearly all actives have a fitted effect of over 45% in size. The essentials:
as §2

A short description of assay [10]: qHTS assay to identify small molecule antagonists of the estrogen receptor alpha (ER-alpha) signaling pathway using the BG1 cell line in the presence of 0.1 nM 17-beta-estradiol - cell viability counter screen (AID 1259241). Note: nearly all actives have a fitted effect of over 40% in size. The essentials:
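VM7Luc4E2, 4,000 cells/well, phenol red-free medium + 10% charcoal-stripped FBS; 24 hr plating; cpd + 0.1 nM E2 final, 22 hr 37C/5% CO2; CellTiter-Fluor 30 min, fluorescence.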

Assay [11] is described as follows: qHTS assay to identify small molecule antagonists of the androgen receptor (AR) signaling pathway using the MDA cell line in the presence of 0.5 nM R1881 - cell viability counter screen (AID 1259242). Note: nearly all actives have a fitted effect of over 45% in size. The essentials:
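R1881 at 0.5 nM final stimulated MDA-kb2 cells during 16 hr compound treatment at 37C. Cytotoxicity read: CellTiter-Fluor fluorescence after 30 min.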

Assay [12] in a line: qHTS assay to identify small molecule HDAC inhibitors - cell viability counter screen (AID 1259365). The essentials: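 Luminescence from CellTiter-Glo, developed 30min at room temperature, reports viability of wild-type HCT-116 cells treated 2hr with compounds at 37 C and 5% CO2 after overnight plating.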
Assay [13] in a line: qHTS assay to identify small molecule agonists of the sonic hedgehog signaling (Shh) pathway - cell viability counter screen (AID 1259366). Note: nearly all actives have a fitted effect of over 50% in size. The essentials: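 Cytotoxicity counter screen run in the same wells as the Shh reporter assay. NIH/3T3 cells carrying a Gli1 response element–driven luciferase were treated with DMSO-dissolved compounds for 24hr, and live-cell protease activity was measured with CellTiter-Fluor.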

Assay [14] in a line: qHTS assay to identify small molecule agonists of the sonic hedgehog signaling (Shh) pathway (AID 1259368; calls by dose curve;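 note: NIH/3T3-derived 3T3Gli1-Luc cells carrying a stable Gli1-driven firefly luciferase reporter; series mostly up to about 92 µM; nearly all actives have a fitted effect of over 15% in size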). The essentials:
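Mouse fibroblast (NIH/3T3) reporter cells with stably integrated Gli1-Luc were treated 24 hr with compound; firefly luciferase luminescence served as the read-out.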

Assay [15] can be described thus: qHTS RealTime-Glo MT Cell Viability Assay in HEK293 cells - 8 hour (AID 1224887). The essentials:
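Tox21 screen in HEK293 using RealTime-Glo MT chemistry, with cells and reagent co-dispensed. Luminescence proportional to viable cell number was captured at intervals during 40 h compound exposure at 37 C.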

The target of assay [16] is Estrogen receptor (Homo sapiens) (UniProt P03372). The experiment in a line: qHTS assay to identify small molecule antagonists of the estrogen receptor alpha (ER-alpha) signaling pathway using the BG1 cell line in the presence of 0.1 nM 17-beta-estradiol (AID 1259244). Note: nearly all actives have a fitted effect of over 50% in size. Note: potency is the fitted concentration of half-maximal effect. The essentials:
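VM7Luc4E2; 4xERE-luciferase; 0.1 nM E2 final; 22 h co-incubation, 37C; ONE-Glo luminescence after 30 min at room temperature.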

The nature of assay [17]: qHTS assay to identify small molecule phospholipidosis (PLD) inducers (AID 1259344; active = well fitted curve in the direction sought with a large enough effect; an effect the other way counts as inactive or inconclusive). The essentials:
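Phospholipidosis is scored by imaging LipidTOX-stained pits in HepG2 cells exposed to compound for 24 h at 37 C; pit counts and integrated intensities per well and per cell serve as outputs.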

Assay [18] is described as follows: qHTS assay to identify small molecule HDAC inhibitors (AID 1259364).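 Note: wild-type HCT-116 cells with endogenous class I/II HDAC activity; top concentration of the series differs between compounds; nearly all actives have a fitted effect of over 45% in size.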 The essentials:
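Relative class I and II HDAC activity is taken from the luminogenic signal in HCT-116 cells, with compound exposure 2 hr and reagent development 30 min at room temperature.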

The nature of assay [19]: qHTS assay to identify small molecule antagonists of the sonic hedgehog signaling (Shh) pathway - cell viability counter screen (AID 1259367). Note: nearly all actives have a fitted effect of over 55% in size. The essentials:
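Cells: 3T3 Gli1-Luc, 2,000/well, 4 hr pre-incubation. Compounds in DMSO, then conditioned medium. Incubation 24 hr, 37C, 5% CO2. CellTiter-Fluor at 23 hr, 1 hr, fluorescence.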

The structures appear in SMILES notation. Unmarked numbers belong to inactive results. Inconclusive results are not listed. Active and inactive are the calls of the source. Unless noted, calls come from the whole dose curve; as a rule, active = well fitted curve in the direction sought with a large enough effect in the repeat runs; inconclusive = weak or mixed curves; inactive = no such curve, though single readings can be large; an effect the other way counts as inactive or inconclusive.
% is set by controls: 0 for no effect and ±100 for the full control effect.

Chain of Estrogen receptor (Homo sapiens) (P03372 whole entry, looked up): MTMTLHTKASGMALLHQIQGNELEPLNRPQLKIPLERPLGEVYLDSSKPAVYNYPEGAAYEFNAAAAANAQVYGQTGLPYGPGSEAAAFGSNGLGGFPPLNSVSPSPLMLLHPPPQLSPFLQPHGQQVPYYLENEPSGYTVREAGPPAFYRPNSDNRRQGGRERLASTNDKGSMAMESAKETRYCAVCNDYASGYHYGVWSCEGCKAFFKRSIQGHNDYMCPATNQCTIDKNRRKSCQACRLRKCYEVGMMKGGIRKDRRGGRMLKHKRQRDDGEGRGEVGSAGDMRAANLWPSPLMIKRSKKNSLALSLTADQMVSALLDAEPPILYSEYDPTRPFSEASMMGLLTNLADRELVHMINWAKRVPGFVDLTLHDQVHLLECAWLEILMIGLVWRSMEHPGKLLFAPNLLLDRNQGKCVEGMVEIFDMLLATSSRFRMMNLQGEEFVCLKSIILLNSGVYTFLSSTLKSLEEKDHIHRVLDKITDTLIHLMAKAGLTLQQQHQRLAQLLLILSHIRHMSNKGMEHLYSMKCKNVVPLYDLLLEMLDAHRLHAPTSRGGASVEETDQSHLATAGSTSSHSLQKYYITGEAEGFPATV

For the compound `O=C(O)CC(=O)C(=O)O`, the Potency entry in assay [1], in [2], in assay [3], in [4], in assay [5] and in assay [6] was “inactive” throughout. In addition, the Potency result in [7], in [8], in [9], in assay [10], in assay [11] and in [12] was “inactive” each time. In assay [13], the Potency entry is “inactive”. Further, in assay [14], the compound was called inactive.
Take `C[N+]1(CC2COC(c3ccccc3)(C3CCCCC3)O2)CCCCC1` (centres undefined): the Potency entry in assay [1], in assay [2], in assay [3], in [4], in [5] and in assay [15] was “inactive” throughout. Also, the Potency result in [7], in [8], in [9], in assay [10], in [11] and in [16] was “inactive” in each case. The Potency entry in assay [17], in [18], in [12], in assay [13] and in assay [19] was “inactive” throughout. The outcome in assay [14] was inactive.
In the case of `CO[C@@H]1[C@H](OC(=O)/C=C/C=C/C=C/C=C/C(=O)O)CC[C@]2(CO2)[C@H]1[C@@]1(C)O[C@@H]1CC=C(C)C`, the Potency result in [1], in [2], in assay [3], in assay [4], in assay [5] and in assay [15] was “inactive” each time. Further, the Potency entry in [7], in assay [8], in [10], in assay [11], in assay [17] and in assay [18] was “inactive” each time. The Potency result in assay [12], in assay [13] and in assay [19] was “inactive” each time. Besides, in assay [14], the compound was classed as inactive.
In the case of `Cc1[nH]c(C)c(Cl)c(=O)c1Cl`, the cytotoxicity increase is -3.98% [at 15.8 µM] in [1], -7.2% [at 15.8 µM] in [3] and -1.54% [at 15.8 µM] in assay [4]. Also, in [2], the cytotoxicity was -3.1% [at 15.8 µM]. Moreover, in assay [5], the activity change, negative = cytotoxic was 0.907% [at 15.8 µM]. Moreover, the activity change, negative = cytotoxicity is -19.4% [at 15.8 µM] in [6], -1.76% [at 15.8 µM] in assay [8], -5.47% [at 19 µM] in assay [10] and 8.49% [at 19 µM] in assay [12]. In addition, the activity change in [7] was -2.28% [at 15.8 µM, stronger effect = higher value]; in assay [14], -0.115% [at 18.9 µM]. Besides, the viability change, negative = cytotoxic was 1.2% [at 19 µM] in assay [11], 6.9% [at 19 µM] in [13] and 1.87% [at 19 µM] in [19]. Also, the Potency result in assay [16] and in [17] was “inactive” in each case. In [18], the activity change, negative = inhibition is 7.15% [at 19 µM].
With `CCCCNc1ccc(C(=O)OCCOCCOCCOCCOCCOCCOCCOCCOCCOC)cc1`, the Potency result in assay [1], in assay [2], in assay [3], in [4], in assay [5] and in assay [15] was “inactive” each time. Also, the Potency entry in assay [7], in [8], in assay [9], in assay [10], in assay [11] and in assay [17] was “inactive” in each case. In addition, the Potency result in assay [18], in assay [12] and in assay [13] was “inactive” each time. The Potency in assay [16] was 8.41 µM (active). Besides, the result in assay [14] was inactive.
As for `CCCCc1ncc(/C=C(\Cc2cccs2)C(=O)O)n1Cc1ccc(C(=O)O)cc1`, the Potency result in [1], in [2], in [3], in assay [4], in assay [5] and in [6] was “inactive” each time. For the same compound, the Potency result in [7], in assay [8], in assay [9], in [10], in [11] and in assay [17] was “inactive” in each case. The Potency result in assay [18], in assay [12], in assay [13] and in [19] was “inactive” throughout. In assay [14], the compound was called inactive.
For `O=C(O)c1ccc(S(=O)(=O)O)cc1C(=O)O`, the Potency entry in assay [1], in assay [2], in [3], in assay [4], in [5] and in [7] was “inactive” in each case. The Potency result in [9], in assay [10], in [11], in [16], in assay [18] and in assay [12] was “inactive” in each case. The Potency entry in assay [13] and in assay [19] was “inactive” each time. Also, the result in assay [14] was inactive.
